Key:
[1] = molecular target: Mitogen-activated protein kinase 3 (Homo sapiens) (UniProt P27361); details: at 1 µM;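 note: values are mean percent inhibition of MAPK3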
[2] = molecular target: SRSF protein kinase 3 (Homo sapiens) (UniProt Q9UPE1); details: at 0.1 µM
[3] = molecular target: SRSF protein kinase 3 (Homo sapiens) (UniProt Q9UPE1); details: at 1 µM
[4] = molecular target: Mitogen-activated protein kinase 14 (Homo sapiens) (UniProt Q16539); details: at 0.1 µM
[5] = molecular target: Mitogen-activated protein kinase 14 (Homo sapiens) (UniProt Q16539); details: at 1 µM
[6] = molecular target: Mitogen-activated protein kinase 11 (Homo sapiens) (UniProt Q15759); details: at 0.1 µM
[7] = molecular target: Mitogen-activated protein kinase 11 (Homo sapiens) (UniProt Q15759); details: at 1 µM
[8] = molecular target: T1, Mitogen-activated protein kinase 13 (Homo sapiens) (UniProt O15264); details: at 0.1 µM
T1 sequence (whole entry): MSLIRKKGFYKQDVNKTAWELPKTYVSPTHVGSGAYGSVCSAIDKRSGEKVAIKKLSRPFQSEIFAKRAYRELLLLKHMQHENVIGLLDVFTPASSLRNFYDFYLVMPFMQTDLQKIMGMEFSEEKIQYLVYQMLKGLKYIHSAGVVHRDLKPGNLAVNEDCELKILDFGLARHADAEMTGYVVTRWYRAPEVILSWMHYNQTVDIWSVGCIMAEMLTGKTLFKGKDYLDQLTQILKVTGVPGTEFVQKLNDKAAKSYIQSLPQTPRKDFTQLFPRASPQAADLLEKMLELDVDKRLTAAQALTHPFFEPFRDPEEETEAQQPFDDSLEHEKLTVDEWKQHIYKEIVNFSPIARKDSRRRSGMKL

[9] = molecular target: T1, Mitogen-activated protein kinase 13 (Homo sapiens); details: at 1 µM
[10] = molecular target: T2, Mitogen-activated protein kinase 12 (Homo sapiens) (UniProt P53778); details: at 0.1 µM
T2 sequence (whole entry): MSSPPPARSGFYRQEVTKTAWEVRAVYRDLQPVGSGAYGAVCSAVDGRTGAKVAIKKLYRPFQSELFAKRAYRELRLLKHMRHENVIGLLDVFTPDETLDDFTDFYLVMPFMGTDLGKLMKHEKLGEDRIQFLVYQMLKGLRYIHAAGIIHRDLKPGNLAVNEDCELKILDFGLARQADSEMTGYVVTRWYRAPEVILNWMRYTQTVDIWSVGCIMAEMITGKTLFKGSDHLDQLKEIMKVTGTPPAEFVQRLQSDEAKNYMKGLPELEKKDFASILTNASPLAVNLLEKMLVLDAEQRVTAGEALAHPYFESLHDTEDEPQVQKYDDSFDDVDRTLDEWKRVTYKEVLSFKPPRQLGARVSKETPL

[11] = molecular target: T2, Mitogen-activated protein kinase 12 (Homo sapiens); details: at 1 µM
[12] = molecular target: SRSF protein kinase 1 (Homo sapiens) (UniProt Q96SB4); details: at 0.1 µM
[13] = molecular target: SRSF protein kinase 1 (Homo sapiens) (UniProt Q96SB4); details: at 1 µM
[14] = molecular target: Phosphatidylinositol 4,5-bisphosphate 3-kinase catalytic subunit alpha isoform (Homo sapiens) (UniProt P42336); details: at 0.1 µM
[15] = molecular target: Phosphatidylinositol 4,5-bisphosphate 3-kinase catalytic subunit alpha isoform (Homo sapiens) (UniProt P42336); details: at 1 µM
[16] = molecular target: T3, Phosphatidylinositol 4,5-bisphosphate 3-kinase catalytic subunit delta isoform (Homo sapiens) (UniProt O00329); details: at 0.1 µM
T3 sequence (whole entry): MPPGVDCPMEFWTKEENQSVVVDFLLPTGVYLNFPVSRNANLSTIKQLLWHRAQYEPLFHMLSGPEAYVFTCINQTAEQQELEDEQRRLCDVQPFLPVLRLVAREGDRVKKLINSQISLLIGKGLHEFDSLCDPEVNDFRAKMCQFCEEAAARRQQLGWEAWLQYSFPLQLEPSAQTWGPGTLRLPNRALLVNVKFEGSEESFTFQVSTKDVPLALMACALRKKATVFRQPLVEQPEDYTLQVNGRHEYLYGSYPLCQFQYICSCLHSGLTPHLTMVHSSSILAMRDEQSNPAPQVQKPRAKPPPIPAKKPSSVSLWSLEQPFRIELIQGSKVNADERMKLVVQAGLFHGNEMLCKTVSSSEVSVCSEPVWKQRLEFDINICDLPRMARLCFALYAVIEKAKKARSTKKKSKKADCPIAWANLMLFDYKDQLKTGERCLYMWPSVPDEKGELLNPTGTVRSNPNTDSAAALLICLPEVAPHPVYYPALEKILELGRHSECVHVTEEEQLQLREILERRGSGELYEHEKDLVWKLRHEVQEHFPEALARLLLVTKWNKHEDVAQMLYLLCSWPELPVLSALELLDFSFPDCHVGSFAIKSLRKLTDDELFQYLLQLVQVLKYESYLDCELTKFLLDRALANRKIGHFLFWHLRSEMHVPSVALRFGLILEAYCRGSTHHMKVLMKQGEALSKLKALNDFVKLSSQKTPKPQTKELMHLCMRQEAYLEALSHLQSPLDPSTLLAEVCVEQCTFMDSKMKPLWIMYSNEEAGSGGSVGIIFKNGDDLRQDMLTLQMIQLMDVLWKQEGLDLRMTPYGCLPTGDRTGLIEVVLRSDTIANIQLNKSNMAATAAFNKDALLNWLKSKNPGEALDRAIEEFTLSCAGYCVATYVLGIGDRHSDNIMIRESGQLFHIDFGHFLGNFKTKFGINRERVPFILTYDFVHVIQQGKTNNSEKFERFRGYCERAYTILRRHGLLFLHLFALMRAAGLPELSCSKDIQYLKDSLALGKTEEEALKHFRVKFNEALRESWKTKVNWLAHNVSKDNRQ

[17] = molecular target: T3, Phosphatidylinositol 4,5-bisphosphate 3-kinase catalytic subunit delta isoform (Homo sapiens); details: at 1 µM
[18] = molecular target: Phosphatidylinositol 4-kinase beta (Homo sapiens) (UniProt Q9UBF8); details: at 0.1 µM
[19] = molecular target: Phosphatidylinositol 4-kinase beta (Homo sapiens) (UniProt Q9UBF8); details: at 1 µM
[20] = molecular target: Sphingosine kinase 1 (Homo sapiens) (UniProt Q9NYA1); details: at 0.1 µM;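 note: mean percent inhibition of SPHK1 activity, measured within the GSK PKIS screening panel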
Sequence of Sphingosine kinase 1 (Homo sapiens) (Q9NYA1 whole entry): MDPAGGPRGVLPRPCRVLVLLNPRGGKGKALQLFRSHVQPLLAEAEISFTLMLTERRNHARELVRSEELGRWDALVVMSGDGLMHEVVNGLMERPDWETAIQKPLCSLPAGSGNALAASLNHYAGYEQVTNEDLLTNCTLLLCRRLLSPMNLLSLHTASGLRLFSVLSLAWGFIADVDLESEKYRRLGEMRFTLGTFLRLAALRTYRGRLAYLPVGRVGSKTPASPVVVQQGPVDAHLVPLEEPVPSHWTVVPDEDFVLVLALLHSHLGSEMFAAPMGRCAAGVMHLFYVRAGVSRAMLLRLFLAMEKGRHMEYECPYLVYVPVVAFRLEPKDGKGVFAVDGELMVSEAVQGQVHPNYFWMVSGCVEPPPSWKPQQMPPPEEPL

Sequence of Phosphatidylinositol 4,5-bisphosphate 3-kinase catalytic subunit alpha isoform (Homo sapiens) (P42336 whole entry, canonical isoform): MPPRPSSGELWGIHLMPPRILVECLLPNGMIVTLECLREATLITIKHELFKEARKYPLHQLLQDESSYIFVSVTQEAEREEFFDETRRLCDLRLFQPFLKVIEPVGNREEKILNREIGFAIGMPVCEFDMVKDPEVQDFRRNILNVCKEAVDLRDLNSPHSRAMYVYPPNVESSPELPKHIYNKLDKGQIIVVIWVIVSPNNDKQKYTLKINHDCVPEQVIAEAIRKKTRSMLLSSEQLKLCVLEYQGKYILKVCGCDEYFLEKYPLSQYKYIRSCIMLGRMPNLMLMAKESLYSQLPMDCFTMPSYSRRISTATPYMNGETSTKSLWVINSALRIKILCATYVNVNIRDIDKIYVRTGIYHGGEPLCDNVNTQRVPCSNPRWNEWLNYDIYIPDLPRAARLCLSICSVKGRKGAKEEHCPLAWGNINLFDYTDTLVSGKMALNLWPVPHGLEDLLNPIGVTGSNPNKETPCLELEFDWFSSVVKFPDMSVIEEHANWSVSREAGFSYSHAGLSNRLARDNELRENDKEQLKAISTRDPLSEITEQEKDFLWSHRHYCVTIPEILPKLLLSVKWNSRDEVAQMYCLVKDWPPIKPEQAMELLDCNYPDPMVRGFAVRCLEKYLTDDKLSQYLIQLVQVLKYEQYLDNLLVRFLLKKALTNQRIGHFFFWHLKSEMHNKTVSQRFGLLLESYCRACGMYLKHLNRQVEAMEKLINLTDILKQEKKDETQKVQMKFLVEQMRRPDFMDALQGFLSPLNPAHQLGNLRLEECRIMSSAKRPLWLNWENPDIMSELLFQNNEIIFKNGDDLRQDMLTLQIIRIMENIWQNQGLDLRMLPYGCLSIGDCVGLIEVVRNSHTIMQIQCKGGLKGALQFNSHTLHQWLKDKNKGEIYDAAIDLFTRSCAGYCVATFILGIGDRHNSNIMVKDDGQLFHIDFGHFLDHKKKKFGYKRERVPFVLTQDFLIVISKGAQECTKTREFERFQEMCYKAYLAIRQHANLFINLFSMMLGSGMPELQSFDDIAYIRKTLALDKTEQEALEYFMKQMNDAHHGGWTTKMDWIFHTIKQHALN
Sequence of Phosphatidylinositol 4-kinase beta (Homo sapiens) (Q9UBF8 2-816 limits assumed): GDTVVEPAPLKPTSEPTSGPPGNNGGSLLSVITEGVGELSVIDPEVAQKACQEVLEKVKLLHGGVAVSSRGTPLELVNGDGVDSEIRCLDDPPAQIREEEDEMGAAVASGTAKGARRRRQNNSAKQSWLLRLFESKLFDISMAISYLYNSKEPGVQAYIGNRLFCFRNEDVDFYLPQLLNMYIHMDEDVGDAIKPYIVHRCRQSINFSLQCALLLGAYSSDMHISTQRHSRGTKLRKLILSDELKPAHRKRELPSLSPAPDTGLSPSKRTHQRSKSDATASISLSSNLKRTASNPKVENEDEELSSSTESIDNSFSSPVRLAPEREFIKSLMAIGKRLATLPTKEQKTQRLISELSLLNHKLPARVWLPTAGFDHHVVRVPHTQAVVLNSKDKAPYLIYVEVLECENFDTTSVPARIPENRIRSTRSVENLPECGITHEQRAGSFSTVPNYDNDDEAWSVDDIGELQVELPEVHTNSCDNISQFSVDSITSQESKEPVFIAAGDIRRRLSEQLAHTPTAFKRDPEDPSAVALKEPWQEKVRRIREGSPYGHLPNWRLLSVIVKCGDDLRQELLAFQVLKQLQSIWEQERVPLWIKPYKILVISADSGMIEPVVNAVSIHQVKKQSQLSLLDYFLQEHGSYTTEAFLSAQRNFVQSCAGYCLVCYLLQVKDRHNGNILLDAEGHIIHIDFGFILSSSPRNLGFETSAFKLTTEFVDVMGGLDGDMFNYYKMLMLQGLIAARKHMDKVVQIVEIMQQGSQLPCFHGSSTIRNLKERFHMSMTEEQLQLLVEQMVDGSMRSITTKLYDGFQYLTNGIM
Sequence of SRSF protein kinase 3 (Homo sapiens) (Q9UPE1 whole entry): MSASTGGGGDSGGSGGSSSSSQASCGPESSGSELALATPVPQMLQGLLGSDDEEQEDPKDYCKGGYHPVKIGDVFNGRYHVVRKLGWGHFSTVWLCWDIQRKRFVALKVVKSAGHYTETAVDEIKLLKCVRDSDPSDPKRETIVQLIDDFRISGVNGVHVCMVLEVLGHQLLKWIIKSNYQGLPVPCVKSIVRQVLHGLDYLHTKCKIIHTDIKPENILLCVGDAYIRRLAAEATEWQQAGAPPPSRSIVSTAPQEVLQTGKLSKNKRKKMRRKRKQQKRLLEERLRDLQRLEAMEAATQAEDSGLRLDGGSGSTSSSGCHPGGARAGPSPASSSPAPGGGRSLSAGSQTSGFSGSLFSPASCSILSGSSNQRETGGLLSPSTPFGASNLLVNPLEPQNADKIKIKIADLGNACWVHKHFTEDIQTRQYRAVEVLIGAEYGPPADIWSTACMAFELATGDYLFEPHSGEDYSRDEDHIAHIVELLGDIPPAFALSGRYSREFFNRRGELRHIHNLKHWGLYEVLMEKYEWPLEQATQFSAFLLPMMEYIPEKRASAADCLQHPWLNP
Sequence of Mitogen-activated protein kinase 14 (Homo sapiens) (Q16539 whole entry): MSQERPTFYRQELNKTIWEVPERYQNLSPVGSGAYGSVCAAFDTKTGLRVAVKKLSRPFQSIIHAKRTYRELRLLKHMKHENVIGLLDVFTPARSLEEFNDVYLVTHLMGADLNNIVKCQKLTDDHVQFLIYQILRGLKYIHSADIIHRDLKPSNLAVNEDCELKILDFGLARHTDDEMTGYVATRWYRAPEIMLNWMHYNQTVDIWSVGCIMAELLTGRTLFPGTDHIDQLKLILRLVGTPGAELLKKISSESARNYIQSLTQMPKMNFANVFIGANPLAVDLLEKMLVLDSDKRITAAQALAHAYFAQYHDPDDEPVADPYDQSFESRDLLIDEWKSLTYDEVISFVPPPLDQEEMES
Sequence of Mitogen-activated protein kinase 3 (Homo sapiens) (P27361 whole entry): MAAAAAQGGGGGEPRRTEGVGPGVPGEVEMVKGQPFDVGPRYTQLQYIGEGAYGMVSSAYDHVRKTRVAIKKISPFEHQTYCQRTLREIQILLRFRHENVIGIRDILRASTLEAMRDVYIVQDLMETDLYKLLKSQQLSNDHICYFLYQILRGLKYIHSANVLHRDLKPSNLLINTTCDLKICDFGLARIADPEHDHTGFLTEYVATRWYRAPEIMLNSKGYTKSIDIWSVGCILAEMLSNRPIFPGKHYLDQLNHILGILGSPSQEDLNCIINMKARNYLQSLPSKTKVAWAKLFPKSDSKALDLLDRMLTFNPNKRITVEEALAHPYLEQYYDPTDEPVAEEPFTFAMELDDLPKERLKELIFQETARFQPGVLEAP
Sequence of Mitogen-activated protein kinase 11 (Homo sapiens) (Q15759 whole entry): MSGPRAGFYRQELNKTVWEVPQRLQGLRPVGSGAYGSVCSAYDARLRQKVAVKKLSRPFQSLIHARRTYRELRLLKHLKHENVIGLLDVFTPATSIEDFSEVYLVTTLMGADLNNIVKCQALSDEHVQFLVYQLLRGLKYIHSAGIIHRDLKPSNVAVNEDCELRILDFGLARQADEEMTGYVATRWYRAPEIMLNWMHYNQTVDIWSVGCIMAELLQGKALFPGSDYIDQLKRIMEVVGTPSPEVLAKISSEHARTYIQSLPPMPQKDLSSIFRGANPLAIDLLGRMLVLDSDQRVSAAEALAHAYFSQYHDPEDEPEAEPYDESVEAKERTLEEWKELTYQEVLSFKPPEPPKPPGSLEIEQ
Sequence of SRSF protein kinase 1 (Homo sapiens) (Q96SB4 whole entry, canonical isoform): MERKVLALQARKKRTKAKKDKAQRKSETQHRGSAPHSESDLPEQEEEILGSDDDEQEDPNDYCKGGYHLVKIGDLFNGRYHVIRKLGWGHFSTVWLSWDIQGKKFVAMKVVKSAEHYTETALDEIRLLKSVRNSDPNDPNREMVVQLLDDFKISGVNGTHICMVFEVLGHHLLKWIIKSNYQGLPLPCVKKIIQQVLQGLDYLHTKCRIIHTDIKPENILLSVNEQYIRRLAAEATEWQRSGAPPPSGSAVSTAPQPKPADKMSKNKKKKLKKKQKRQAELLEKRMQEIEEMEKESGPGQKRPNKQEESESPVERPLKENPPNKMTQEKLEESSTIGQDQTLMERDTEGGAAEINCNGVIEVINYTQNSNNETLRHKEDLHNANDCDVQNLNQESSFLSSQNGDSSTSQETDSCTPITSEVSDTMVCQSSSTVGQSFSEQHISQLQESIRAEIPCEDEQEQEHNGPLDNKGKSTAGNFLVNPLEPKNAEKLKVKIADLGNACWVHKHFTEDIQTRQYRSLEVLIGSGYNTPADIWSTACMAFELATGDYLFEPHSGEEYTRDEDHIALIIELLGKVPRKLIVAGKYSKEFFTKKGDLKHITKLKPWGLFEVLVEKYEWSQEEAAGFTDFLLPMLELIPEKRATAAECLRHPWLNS

`COc1cccc(COc2cc(-n3cnc4ccccc43)sc2C(N)=O)c1` gave an inhibition [1] of 3%, an inhibition [2] of -1.99% and an inhibition [3] of -1.01%. It also gave an inhibition [4] of 1.67%, an inhibition [5] of 8.88% and an inhibition [6] of 1.92%. For the same molecule, the inhibition [7] was 4.36%, the inhibition [8] was -0.06% and the inhibition [9] was -2.46%. The inhibition [10] was -0.12%, the inhibition [11] was -0.04% and the inhibition [12] was -3.25%. The inhibition [13] was -2.74%, the inhibition [14] was 0.82% and the inhibition [15] was 1.56%. It also gave an inhibition [16] of 1.62%, an inhibition [17] of 3.63% and an inhibition [18] of 1.38%. It also gave an inhibition [19] of -0.71% and an inhibition [20] of 2.22%.

With `CCn1c(-c2nonc2N)nc2c(C#CC(C)(C)O)ncc(OC[C@@H]3CCCN3)c21` the inhibition [1] was 2.32%, the inhibition [2] was -2.22% and the inhibition [3] was -4.41%. For the same molecule, the inhibition [4] was 0.34%, the inhibition [5] was 0.75% and the inhibition [6] was 1.96%. The inhibition [7] was 1.41%, the inhibition [8] was 0.68% and the inhibition [9] was -1.56%. It also gave an inhibition [10] of 0.36%, an inhibition [11] of 0.35% and an inhibition [12] of -1.57%. For the same molecule, the inhibition [13] was -2.53%, the inhibition [14] was -0.15% and the inhibition [15] was 0.24%. The inhibition [16] was 0.06%, the inhibition [17] was 0.22% and the inhibition [18] was 0.05%. For the same molecule, the inhibition [19] was 1.54% and the inhibition [20] was -0.8%.

`Nc1nonc1-c1nc2cnccc2n1C1CCCCC1` showed an inhibition [1] of 2.55%, an inhibition [2] of -1.48% and an inhibition [3] of -1.01%. For the same molecule, the inhibition [4] was -0.43%, the inhibition [5] was -3.77% and the inhibition [6] was -1.77%. The inhibition [7] was 0.28%, the inhibition [8] was -3.11% and the inhibition [9] was 1.87%. For the same molecule, the inhibition [10] was -0.65%, the inhibition [11] was 0.39% and the inhibition [12] was 1%. The inhibition [13] was -0.52%, the inhibition [14] was -2.06% and the inhibition [15] was -3.54%. The inhibition [16] was -1.65%, the inhibition [17] was 0.74% and the inhibition [18] was 4.2%. It also gave an inhibition [19] of -2.26% and an inhibition [20] of 0%.

`CCn1c(-c2nonc2N)nc2c(C#CCN)ncc(OCCCN)c21` showed an inhibition [1] of -0.18%, an inhibition [2] of -0.3% and an inhibition [3] of 3.44%. The inhibition [4] was 2.31%, the inhibition [5] was -5.03% and the inhibition [6] was -2.25%. For the same molecule, the inhibition [7] was 0.63%, the inhibition [8] was 2.51% and the inhibition [9] was -4.32%. For the same molecule, the inhibition [10] was -2.6%, the inhibition [11] was -2.79% and the inhibition [12] was 2.33%. It also gave an inhibition [13] of 7.14%, an inhibition [14] of -0.54% and an inhibition [15] of -3.54%. The inhibition [16] was -2.56%, the inhibition [17] was -5.7% and the inhibition [18] was 1.34%. It also gave an inhibition [19] of -2.08% and an inhibition [20] of 0.33%.

For `COc1cc(C=NNc2ncnc3c2cnn3Cc2ccccc2)ccc1O`, the inhibition [1] was -1.19%, the inhibition [2] was -1.86% and the inhibition [3] was -0.84%. It also gave an inhibition [4] of -2.19%, an inhibition [5] of -2.5% and an inhibition [6] of -3.2%. It also gave an inhibition [7] of -2.27%, an inhibition [8] of -0.79% and an inhibition [9] of -6.14%. It also gave an inhibition [10] of -2.53%, an inhibition [11] of -3.29% and an inhibition [12] of 1.24%. For the same molecule, the inhibition [13] was 0.29%, the inhibition [14] was -4.02% and the inhibition [15] was -1.81%. It also gave an inhibition [16] of 3.47%, an inhibition [17] of 6.81% and an inhibition [18] of -1.09%. The inhibition [19] was 2.84% and the inhibition [20] was 3.3%.

Molecule `Cc1cc(-c2ccco2)cc(C)c1/C=C/c1cncc(-c2nn[nH]n2)c1` has an inhibition [1] of 1.84%, an inhibition [2] of -1.41% and an inhibition [3] of -1.53%. It also gave an inhibition [4] of 1.46%, an inhibition [5] of 1.43% and an inhibition [6] of 3.14%. For the same molecule, the inhibition [7] was 3.31%, the inhibition [8] was 0.77% and the inhibition [9] was -1.04%. The inhibition [10] was 0.9%, the inhibition [11] was 1.3% and the inhibition [12] was -0.96%. The inhibition [13] was -1.7%, the inhibition [14] was -0.22% and the inhibition [15] was 6.64%. For the same molecule, the inhibition [16] was 0.16%, the inhibition [17] was -1.23% and the inhibition [18] was -1.26%. It also gave an inhibition [19] of 9.03% and an inhibition [20] of 0.73%.

`Fc1ccc(-c2ncn(C3CCNCC3)c2-c2ccnc(Oc3ccccc3)n2)cc1` showed an inhibition [1] of 3.04%, an inhibition [2] of -3.7% and an inhibition [3] of -2.18%. For the same molecule, the inhibition [12] was -1.48%, the inhibition [13] was -1.61% and the inhibition [14] was 1.53%. For the same molecule, the inhibition [15] was 0.06%, the inhibition [16] was 0.6% and the inhibition [17] was 1.12%. It also gave an inhibition [18] of 0.91%, an inhibition [19] of 2.57% and an inhibition [20] of 1.45%.

Source: ChEMBL document CHEMBL1961873, “Compounds: GSK PKIS; Assays: Nanosyn kinase panel” (2012)
